Experimental data as given in PubChem BioAssay (NCATS).
Records with an inconclusive call do not appear. The source made the active and inactive calls. Calls come from the whole dose curve; as a rule, active = well fitted curve in the direction sought with a large enough effect; inconclusive = small, poorly fitted or top-dose-only effect, or another doubt; inactive = no such curve, though single readings can be large; an effect the other way counts as inactive or inconclusive.

Legend:
MCC-13 = assay: qHTS assay to identify novel small-molecules to repurpose for Merkel cell carcinoma treatment (AID 1296009); settings: MCC and control cell lines, CellTiter-Glo viability, 72 h; series mostly up to 46 µM; note: nearly all actives have a fitted effect of over 60% in size
How it was run: (§1)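 Cell viability, measured as CellTiter-Glo luminescence, was normalized between DMSO and no-cell wells. The cells had been exposed to 8- or 11-point compound dilutions for 72 hr at 37 degree celsius.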

MCC-26 = assay: as above; settings: MCC and control cell lines, CellTiter-Glo viability, 72 h; series mostly up to 46 µM
How it was run: as §1

MKL-1 = assay: as above; settings: MCC and control cell lines, CellTiter-Glo viability, 72 h; series mostly up to 46 µM
How it was run: as §1

MKL-2 = assay: as above; settings: MCC and control cell lines, CellTiter-Glo viability, 72 h; series mostly up to 46 µM
How it was run: as §1

NIH3T3 = assay: as above; settings: MCC and control cell lines, CellTiter-Glo viability, 72 h; at 44.8 µM (top of the series) unless noted
How it was run: as §1

UISO = assay: as above; settings: MCC and control cell lines, CellTiter-Glo viability, 72 h; series mostly up to 46 µM
How it was run: as §1

WaGa = assay: as above; settings: MCC and control cell lines, CellTiter-Glo viability, 72 h; series mostly up to 46 µM
How it was run: as §1

C33A = assay: Primary qHTS to identify gynecologic anti-cancer compounds using libraries of approved drugs and bioactive compounds (AID 1345084); settings: Gynecologic cancer cell panel viability, ATPlite luminescence, 48 h; series mostly up to 57.5 µM; note: nearly all actives have a fitted effect of over 55% in size
How it was run: (§2)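 Five-concentration response, 48 h; readout is ATP-driven luciferase luminescence.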

CAOV3 = assay: as above; settings: Gynecologic cancer cell panel viability, ATPlite luminescence, 48 h; series mostly up to 57.5 µM
How it was run: as §2

CASKI = assay: as above; settings: Gynecologic cancer cell panel viability, ATPlite luminescence, 48 h; series mostly up to 57.5 µM
How it was run: as §2

Es-2 = assay: as above; settings: Gynecologic cancer cell panel viability, ATPlite luminescence, 48 h; series mostly up to 57.5 µM
How it was run: as §2

HeLa = assay: as above; settings: Gynecologic cancer cell panel viability, ATPlite luminescence, 48 h; series mostly up to 57.5 µM
How it was run: as §2

Hek293T = assay: as above; settings: Gynecologic cancer cell panel viability, ATPlite luminescence, 48 h, control line for the selectivity index; series mostly up to 57.5 µM
How it was run: as §2

JEG-3 = assay: as above; settings: Gynecologic cancer cell panel viability, ATPlite luminescence, 48 h; series mostly up to 57.5 µM
How it was run: as §2

PA-1 = assay: as above; settings: Gynecologic cancer cell panel viability, ATPlite luminescence, 48 h; series mostly up to 57.5 µM
How it was run: as §2

SKOV3 = assay: as above; settings: Gynecologic cancer cell panel viability, ATPlite luminescence, 48 h; series mostly up to 57.5 µM
How it was run: as §2

Tov-21-G = assay: as above; settings: Gynecologic cancer cell panel viability, ATPlite luminescence, 48 h; series mostly up to 57.5 µM
How it was run: as §2

Tov112D = assay: as above; settings: Gynecologic cancer cell panel viability, ATPlite luminescence, 48 h; series mostly up to 57.5 µM
How it was run: as §2

[1] = Drug repurposing screens with cells derived from glioblastoma tumor samples (AID 1345199); settings: GBM patient neurospheres viability, ATP luminescence, 48 h; note: nearly all actives have a fitted effect of over 40% in size
How it was run: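 Primary testing used CD133+ neurospheres from four GBM patients, seven concentrations, 48 h exposure and ATP-based viability; confirmation added three slower-growing patient lines.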

OV90 = assay: Primary qHTS to identify gynecologic anti-cancer compounds using libraries of approved drugs and bioactive compounds (AID 1345084); settings: Gynecologic cancer cell panel viability, ATPlite luminescence, 48 h; series mostly up to 57.5 µM; note: nearly all actives have a fitted effect of over 55% in size
How it was run: as §2

[2] = at 45.9 µM (top of the series), tumour line B
% is set by controls: 0 for no effect and ±100 for the full control effect.

O=C(O)c1nn(Cc2ccc(Cl)cc2Cl)c2ccccc12
inactive: Potency (MCC-13) | Potency (MCC-26) | Potency (MKL-1) | Potency (MKL-2) | outcome (NIH3T3) | Potency (UISO) | Potency (WaGa) | Potency (C33A) | Potency (CAOV3) | Potency (CASKI) | Potency (Es-2) | Potency (HeLa) | Potency (Hek293T) | Potency (JEG-3) | Potency (PA-1) | Potency (SKOV3) | Potency (Tov-21-G) | Potency (Tov112D) | activity, negative = cell killing [1, 2] -14.7% | activity, negative = cell killing ([1]; at 46 µM (top of the series), tumour line A) -31.3%

Nc1ccccc1C(=O)OCC(O)CO (stereo unspecified)
inactive: Potency (MCC-13) | Potency (MCC-26) | Potency (MKL-1) | Potency (MKL-2) | Potency (UISO) | Potency (WaGa) | Potency (C33A) | Potency (CAOV3) | Potency (CASKI) | Potency (Es-2) | Potency (HeLa) | Potency (Hek293T) | Potency (JEG-3) | Potency (OV90) | Potency (PA-1) | Potency (SKOV3) | Potency (Tov-21-G) | Potency (Tov112D)

CC(CC(C(N)=O)(c1ccccc1)c1ccccc1)N(C)C (stereo unspecified)
inactive: Potency (MCC-13) | Potency (MCC-26) | Potency (MKL-1) | Potency (MKL-2) | outcome (NIH3T3) | Potency (UISO) | Potency (WaGa) | Potency (C33A) | Potency (CASKI) | Potency (Es-2) | Potency (HeLa) | Potency (Hek293T) | Potency (JEG-3) | Potency (OV90) | Potency (PA-1) | Potency (SKOV3) | Potency (Tov-21-G) | Potency (Tov112D)

ClCc1cccc(Cl)c1
inactive: Potency (MCC-13) | Potency (MCC-26) | Potency (MKL-1) | Potency (MKL-2) | Potency (UISO) | Potency (WaGa) | Potency (C33A) | Potency (CAOV3) | Potency (CASKI) | Potency (Es-2) | Potency (HeLa) | Potency (Hek293T) | Potency (JEG-3) | Potency (OV90) | Potency (PA-1) | Potency (SKOV3) | Potency (Tov-21-G) | Potency (Tov112D)

CCCC[N+]1(C)[C@@H]2CC(OC(=O)[C@H](CO)c3ccccc3)C[C@H]1[C@@H]1O[C@@H]12 (stereo partly specified)
inactive: Potency (MCC-13) | Potency (MCC-26) | Potency (MKL-1) | Potency (MKL-2) | Potency (UISO) | Potency (WaGa) | Potency (C33A) | Potency (CAOV3) | Potency (CASKI) | Potency (Es-2) | Potency (HeLa) | Potency (Hek293T) | Potency (JEG-3) | Potency (OV90) | Potency (PA-1) | Potency (SKOV3) | Potency (Tov-21-G) | Potency (Tov112D) | activity, negative = cell killing [1, 2] -7.47%

O=c1[nH]c2cc(Cl)ccc2n1C1CCNCC1
inactive: Potency (MCC-13) | Potency (MCC-26) | Potency (MKL-1) | Potency (MKL-2) | outcome (NIH3T3) | Potency (UISO) | Potency (WaGa) | Potency (C33A) | Potency (Es-2) | Potency (HeLa) | Potency (Hek293T) | Potency (JEG-3) | Potency (OV90) | Potency (PA-1) | Potency (SKOV3) | Potency (Tov-21-G) | Potency (Tov112D)

CC(C)(C)OC(=O)c1ncn2c1[C@@H]1CCCN1C(=O)c1c(Br)cccc1-2
inactive: Potency (MCC-13) | Potency (MCC-26) | Potency (MKL-1) | Potency (MKL-2) | outcome (NIH3T3) | Potency (UISO) | Potency (WaGa) | Potency (C33A) | Potency (CAOV3) | Potency (CASKI) | Potency (Es-2) | Potency (HeLa) | Potency (Hek293T) | Potency (JEG-3) | Potency (OV90) | Potency (PA-1) | Potency (SKOV3) | Potency (Tov-21-G) | Potency (Tov112D) | activity, negative = cell killing [1, 2] -9.06% | activity, negative = cell killing ([1]; at 45.9 µM (top of the series), tumour line D) -11.3%
